# HT1080NT lethal: kills 2HG-producing HT-1080-NT fibrosarcoma cells. 1.6% of 360,000 active. AID 686970. HT-1080-NT fibrosarcoma viability, CellTiter-Glo ATP luminescence, 48 h. Potency, µM (top dose mostly 46.1 µM), inactives show top-dose activity, negative = less viability, actives largely listed as cytotoxic;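 also: NT is the 2HG producing partner of a matched IDH1 knockdown line; 0% = DMSO-treated cells and -100% = media-only wells without cells; nearly all actives have a fitted effect of over 55% in size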
#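 A 48-hour cytotoxicity screen used HT-1080-NT cells plated 2 hours before compound delivery. ATP-based CellTiter-Glo luminescence measured viability, normalized to DMSO and no-cell controls.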
# HT1080 IDH1KD tx: kills HT-1080 cells with IDH1 knockdown. HT-1080 IDH1 knockdown viability, ATP luminescence, 48 h. Potency, µM (highest dose often 46.1 µM), for the others: top-dose activity, negative = toxicity, hits mostly cytotoxic. 2% of 360,000 active. AID 686971;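 also: 0% = DMSO wells and -100% = cell-free medium wells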
#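 Knockdown cells (IDH1KD HT-1080) received compounds 2 h after plating at 750 cells/well and were kept 48 h at 37 °C in 5% FBS RPMI. A CellTiter-Glo luminescence read gave % activity for curve fitting.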
# KB-3-1 tox: kills parental KB-3-1 adenocarcinoma cells; 1.4% of 400,000 active; KB-3-1 viability, CellTiter-Glo ATP luminescence, 72 h; AID 1347075; Potency, µM (series often up to 46.1 µM), actives largely listed as cytotoxic; also: nearly all actives have a fitted effect of over 60% in size
#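 Luminescent ATP read-out (CellTiter-Glo) measures survival of drug-naive KB-3-1 cells after 72 h compound exposure at 37 °C. Titration series was screened from lowest to highest concentration, with DMSO vehicle plates as background controls.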
# TDP1 cell CPT: growth inhibition of DT40 Tdp1-/-;hTDP1 cells with camptothecin (screen for TDP1 inhibitors). chicken DT40 Tdp1-/-;hTDP1 cells + 20 nM CPT, ATP luminescence, 48 h. Potency, µM (series often up to 46.2 µM), for the others: top-dose activity change, negative = growth inhibition, most hits filed as inhibitors. 12% of 420,000 active. AID 686979; also: nearly all actives have a fitted effect of over 55% in size
#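 Chicken DT40 Tdp1-/- cells complemented with human TDP1, 400 cells/well, exposed to compounds plus 20 nM camptothecin for at least 48 h at 37 C; viability read as ATP content by CellTiter-Glo luminescence.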
# DT40 TDP1 no CPT: qHTS for Inhibitors of human tyrosyl-DNA phosphodiesterase 1 (TDP1): qHTS in cells in absence of CPT. DT40 Tdp1-/- hTDP1 cells, no CPT, ATP luminescence, 48 h. Potency, µM (top dose mostly 46.2 µM), for the others: at the top dose activity change, negative = growth inhibition, most hits filed as inhibitors. 15% of 420,000 active; also: nearly all actives have a fitted effect of over 55% in size
#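 Luminescent ATP content (CellTiter-Glo) served as the growth readout. Knockout chicken DT40 cells expressing human TDP1 were exposed to compounds without camptothecin for a minimum 48 hr at 37 °C.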
# KB-V1 cytotox: KB-V1 MDR subline cytotoxicity; KB-V1 MDR cells viability, CellTiter-Glo, 72 h; 3.4% of 400,000 active; Potency, µM (titrated, usually from 46.1 µM), actives largely listed as cytotoxic; also: nearly all actives have a fitted effect of over 60% in size
#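 In this primary screen, KB-V1 cells overexpressing P-gp are incubated with library compounds (lowest to highest concentration) for 72 h at 37 degrees C before a luminescent ATP viability read.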
# Active calls of the source: *; i = inactive; ? = inconclusive; / = no result given; [ ] = remark or other dose. A selection: hits, their analogues and other compounds. The true share with any hit is near 19%. Calls follow the shape of the dose curve; as a rule, active = well fitted curve in the direction sought with a large enough effect; inconclusive = small, poorly fitted or top-dose-only effect, or another doubt; inactive = no such curve, though single readings can be large; an effect the other way counts as inactive or inconclusive. Unless noted, % is scaled to controls: 0 for no effect and ±100 for the full control effect; potency is read from the fitted curve at half-maximal effect.
SMILES,HT1080NT lethal,HT1080 IDH1KD tx,KB-3-1 tox,TDP1 cell CPT,DT40 TDP1 no CPT,KB-V1 cytotox
COC(=O)c1c(C)[nH]c(C(=O)OCc2csc(CC(=O)Nc3ccccc3C)n2)c1C,4%,7%,i,-28%,?,i
O=C(Nc1cc(F)ccc1F)N1CCC(CN2CCCC2)CC1,/,/,/,-5%,-11%,/
CC(C)c1ccccc1OCC(=O)Nc1cc(S(=O)(=O)N2CCOCC2)ccc1N1CCCC1,-16%,-12%,i,?,15µM*,i
CCn1c(C)c(C(C)=O)c(N2CCN(c3ccc(F)cc3)CC2)nc1=S,14%,9%,i,-8%,-3%,i
Cc1cc(C)c(NC(=O)COCc2cc(-c3cccs3)on2)c(C)c1,/,/,i,18µM*,?,i
Cc1ccc(CSc2nc3ccccc3c3nc(CCn4c(C)nc5ccccc54)nn23)cc1,/,/,i,-13%,-15%,i
O=C(CSc1nnc(-c2ccccc2Cl)n1Cc1ccco1)Nc1ccc2c(c1)OCCO2,-5%,-4%,i,-22%,?,i
CCN(CCC(=O)O)c1ccc(/C=C/c2ccnc3ccccc23)cc1,/,/,i,2%,?,i
Cc1cc(C(=O)COc2cccnc2[N+](=O)[O-])c(C)n1-c1ccccc1F,-2%,-20%,i,18µM*,9.2µM*,i
C(=N\Nc1ncnc2sc3c(c12)CCC3)/c1ccncc1,?,?,?,?,?,18µM*
CN(C)c1ccc(/C=C/c2c(Cl)cnc3ccccc23)cc1,/,/,?,11µM*,11µM*,?
Brc1cccc[n+]1CCCCCC[n+]1ccccc1Br,/,/,i,?,18µM*,i
Cc1cc(/C=C2/SC(=S)N(c3cccc(C(F)(F)F)c3)C2=O)c(C)n1-c1cccnc1,?,?,?,0.73µM*,0.73µM*,i
COc1ccc(Nc2nc(-c3ccc4c(c3)NC(=O)CO4)cs2)cc1,-6%,-26%,i,?,?,?
CC1N=C2c3ccccc3N=C(SCC(=O)NCCc3ccc(Cl)cc3)N2C1=O (centres undefined),/,/,i,?,-15%,i
Cc1ccc(OCC(=O)c2cc(C)n(C)c2C)c([N+](=O)[O-])n1,18%,7%,i,-9%,-15%,i
COc1ccc2c(=O)c3c(=O)n(Cc4ccco4)c(-c4ccc(C)cc4)nc3oc2c1,7%,3%,i,?,?,i
Cc1ccc(C(=O)c2cn(Cc3ccccc3F)c3cc4c(cc3c2=O)OCO4)cc1,/,/,i,?,21µM*,i
COc1ccc(CCNC(=O)c2cc3c(=O)[nH]c4ccc(C)cc4c3s2)cc1OC,/,/,i,13µM*,12µM*,i
CN(Cc1ccccc1)C(=O)c1nc(-c2ccc(Cl)cc2)n2c1CCCCC2,/,/,i,?,?,i
CCn1nc(C(=O)NC2=NCCS2)c2ccccc2c1=O,2%,0%,i,-17%,-12%,i
Cc1cc(NC(=O)c2ccccc2F)ccc1-c1nc2ccccc2s1,/,/,i,?,?,i
COc1ccc(C(=O)COC(=O)c2cc(=O)c3ccccc3o2)c(OC)c1,-6%,1%,i,-6%,-21%,?
CC(C)(C)NC(=O)c1cc(NC(=O)c2cccs2)cc(NC(=O)c2cccs2)c1,-18%,-15%,i,?,21µM*,?
CC1CCN(S(=O)(=O)c2ccc3c(c2)N(CC(=O)NC(C)(C)C)C(=O)CS3)CC1,/,/,i,-20%,-19%,i
SMILES,HT1080NT lethal,HT1080 IDH1KD tx,KB-3-1 tox,TDP1 cell CPT,DT40 TDP1 no CPT,KB-V1 cytotox
CCCCn1c(N)c(N(CC)C(=O)c2ccccc2F)c(=O)[nH]c1=O,24%,15%,i,7%,0%,i
Cc1cccc(OCC(=O)Nc2ccc3c4c(cccc24)CC3)c1C,1%,4%,i,12µM*,8.2µM*,i
CC1=C(C(=O)Nc2cc(C(=O)NCc3ccccc3)ccc2C)SCCO1,?,?,i,?,?,21µM*
CC(Oc1ccccc1)C(=O)N1CCc2ccccc2C1 (centres undefined),?,9%,i,?,-1%,i
Nc1nc(CN2CCCCCC2)nc(Nc2ccccc2)n1,11%,1%,i,-1%,-13%,i
CCOC(=O)N1CCN(c2nc3ccccn3c(=O)c2C=O)CC1,-1%,1%,i,15µM*,?,i
COc1ccc(C(C)(O)c2nc(-c3ccc(N(C)C)cc3)cs2)cc1 (centres undefined),12%,?,i,18µM*,16µM*,i
O=C(Nc1cccc(C(F)(F)F)c1)Nc1ccc2snnc2c1,/,/,?,3.7µM*,5.2µM*,?
COc1cc(/C=C(\C#N)c2nc3ccc(C)cc3[nH]2)c([N+](=O)[O-])cc1OC,-19%,?,i,-28%,?,i
CCc1nnc(NC(=O)CSc2nnc(-c3ccccc3O)n2-c2ccc(C)cc2)s1,13µM*,13µM*,?,?,?,?
CCOC(=O)[C@]12CCC=C1N(Cc1cccc3ccccc13)C(=O)[C@H](CC(=O)NCc1ccc(C)o1)C2,?,?,i,16µM*,23µM*,12µM*

# Assay outcomes from PubChem BioAssay.
